# Out of some 420,000 compounds screened, about 50,000 (12%) were called active. Where a call stands in place of a potency, no number is given. About 26% were inconclusive and are not listed. This is one part of a sample in which actives are shown more often than they occur. The call rests on the fitted dose curve; in most records, active means well fitted inhibition curve with a large enough effect; inconclusive means small, poorly fitted or top-dose-only effect; inactive means flat fitted curve, though single readings scatter.
# Assay: qHTS for Inhibitors of human tyrosyl-DNA phosphodiesterase 1 (TDP1): qHTS in cells in presence of CPT; further: nearly all actives have a fitted effect of over 55% in size
# Conditions: chicken DT40 Tdp1-/-;hTDP1 cells + 20 nM CPT, ATP luminescence, 48 h; series mostly up to 46.2 µM
# Summary of the method: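 Chicken DT40 Tdp1-/- cells complemented with human TDP1, 400 cells/well, exposed to compounds plus 20 nM camptothecin for at least 48 h at 37 C; viability read as ATP content by CellTiter-Glo luminescence.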
# Potency means the concentration at half of the fitted maximal effect.
row,Structure (SMILES),Potency
1,CCOC(=O)Nc1ccc2c(c1)N(C(=O)CCCl)c1ccccc1[S@]2=O,4.61 µM (active)
2,O=C(N/N=C/c1ccc([N+](=O)[O-])o1)c1cn(-c2ccccc2)nc1-c1ccc(F)cc1,7.31 µM (active)
3,COc1ccc(CCNC(=O)CCCCCNC(=O)N2CCn3c2nc2ccccc23)cc1OC,inactive
4,Cc1ccc(-n2c(C)cc(C(=O)CN3C(=O)C(=O)N(C4CCCC4)C3=O)c2C)cc1,20.6 µM (active)
5,O=C(NCc1ccc(Cl)cc1)C1CCN(S(=O)(=O)c2cccs2)CC1,11.6 µM (active)
6,OC1CSc2nc3ccccc3n2C1 (stereo not drawn),inactive
7,Cc1cc(=O)n2[nH]c(-c3cccc(Cl)c3)cc2n1,18.4 µM (active)
8,COc1ccc(C(CC(=O)Nc2ccc(C)cc2)NC(=O)C(F)(F)F)cc1 (stereo not drawn),inactive
9,O=S(=O)(NCCCN1CCOCC1)c1ccc(F)c(Cl)c1,inactive
10,O=C(NCCCN1CCOCC1)c1ccccc1NS(=O)(=O)c1ccc(F)cc1,inactive
11,O=C(NC1CCCCC1)n1c(=O)oc2cc(S(=O)(=O)N3CCCCC3)ccc21,inactive
12,CN1CCN(S(=O)(=O)c2ccc(Nc3ccc(F)cc3)nc2)CC1,inactive
13,CCC(=O)N1CCc2cc(S(=O)(=O)NC(C(=O)N3CCc4ccccc4C3)C(C)C)ccc21 (stereo not drawn),inactive
14,NC(=O)C1=C[C@@H](c2csc3ccccc23)C[C@@H](OCc2ccc(CO)cc2)O1,25.9 µM (active)
15,CCC(=O)N1CCC(C)(C(=O)Nc2cc(OC)c(OC)c(OC)c2)C1 (stereo not drawn),inactive
16,CCC(C(=O)Nc1ccc(C(C)C)cc1)c1ccccc1 (stereo not drawn),inactive
17,CC(=O)NCCn1c(SCC(=O)Nc2ccc(C)cc2)nc2ccccc2c1=O,inactive
18,CC(=O)Nc1ccc(NC(=O)c2sc3nc4c(c(-c5ccc(C)cc5)c3c2N)CCC4)cc1,inactive
19,O=C(Nc1ccc(S(=O)(=O)N2CCOCC2)cc1)C1CCN(S(=O)(=O)c2ccc(Cl)cc2)CC1,16.4 µM (active)
20,NC(=O)COc1ccc(NC(=O)c2ccccc2-c2ccccc2)cc1,inactive
21,Cc1ccc(C)c(NC(=O)c2ccc3nccnc3c2)c1,inactive
22,CCOc1cccc2cc(C(=O)OCC(=O)Nc3c(C)cccc3CC)c(=O)oc12,inactive
23,O=C(NCc1ccccc1)C(=O)NCC(c1ccco1)S(=O)(=O)c1ccc(Cl)cc1 (stereo not drawn),23.1 µM (active)
24,Cc1ccc(C(=O)O)cc1N1C(=O)CCCC1=O,inactive

row,Structure (SMILES),Potency
1,C=C(C)CNC(=S)N/N=C/c1ccccc1OCC(=O)O,inactive
2,CC1CCCC(C)N1C(=O)COC(=O)COc1ccccc1C#N (stereo not drawn),inactive
3,CC(C)CN1CC(C)C(=O)N(c2ccccc2)C1=S (stereo not drawn),inactive
4,COc1ccccc1-n1cnc2cc(NS(=O)(=O)c3ccccc3)ccc21,inactive
5,CCn1cc(C(=O)N(C)Cc2ccccc2)c(=O)c2cc(S(=O)(=O)N3CCCCCC3)ccc21,inactive
6,S=C(NC1CCCCC1)NN1CCOCC1,inactive
7,Cc1csc(=Nc2ccccc2)n1CCO,inactive
8,Cc1ccc(F)cc1NC(=O)N1CCCN(c2ccc(C(F)(F)F)cn2)CC1,inactive
9,COc1ccc(CCNc2nc(-c3ccc(Cl)cc3)cc(C(F)(F)F)n2)cc1OC,23.1 µM (active)
10,COC(=O)c1cc(-c2cccs2)nc2ccccc12,inactive
11,COc1ccnc(Oc2ccccc2)c1-c1ncn[nH]1,inactive
12,Cc1ccc(N2CC(C(=O)NCCS(=O)(=O)N3CCN(c4ccccc4)CC3)CC2=O)cc1 (stereo not drawn),inactive
13,NC(=O)Cc1nc2scc(-c3ccc(Cl)cc3)c2c(=O)[nH]1,inactive
14,NS(=O)(=O)c1ccccc1NC(=O)c1c(O)c2ccccc2[nH]c1=O,inactive
15,CCCCCn1c(=O)c(C(=O)OCC)c(Cl)c2ccccc21,inactive
16,O=C1CC2(CCN(C(=O)COc3ccc(F)cc3)CC2)Oc2ccccc21,inactive
17,Cc1ccc(C)c(NC(=O)C2CCCN(S(=O)(=O)c3cn(C)cn3)C2)c1 (stereo not drawn),inactive
18,O=C1COc2ccc(S(=O)(=O)Nc3ccc(OC(F)(F)F)cc3)cc2N1,inactive
19,COc1ccc(CN2CC(C(=O)NCCc3ccc(Cl)cc3)CC2=O)cc1 (stereo not drawn),inactive
20,CCc1cccc(NC(=O)c2cc(-c3ccccc3)n[nH]2)c1,inactive
21,Cc1ccc2[nH]c3c(=O)n(CC(=O)NCCc4ccc(Cl)cc4)ncc3c2c1,inactive
22,O=C(NCC(=O)N1CCCC(C(F)(F)F)C1)c1ccccc1F (stereo not drawn),inactive
23,COc1ccccc1-n1c(SCC(=O)Nc2ccc(Cl)cc2)nc(O)c(Cc2ccccc2)c1=O,inactive
24,O=C(c1cccnc1)N1CCN(S(=O)(=O)c2cccs2)CC1,inactive
